Compound activity as filed in PubChem BioAssay.
RE007 growth inh – less growth of the S. pombe RE007 Vpr strain. S. pombe RE007 Vpr strain, BacTiter-Glo ATP luminescence, 24 h. 0.21% of 360,000 active. Potency, µM (doses to about 92.2 µM), for inactives: top-dose activity change, negative = less growth, usual class: inhibitors; active means well fitted falling curve with a large enough effect; inconclusive means small, poorly fitted or top-dose-only effect; inactive means no such curve, though single readings can be large or run the other way; further: nearly all actives have a fitted effect of over 50% in size
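Fission yeast RE007 carrying one integrated HIV-1 vpr copy, seeded at OD 0.01 in PMG+AL medium with 23 nL pinned compound. Grown 24 h at 30 degrees; viability read by BacTiter-Glo luminescence after 5 min.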
Sm TGR block – inhibitors of Schistosoma mansoni thioredoxin glutathione reductase | Q962Y6 | purified TGR, DTNB reduction, TNB absorbance 405 nm | Potency, µM (highest dose often 114 µM), for inactives: top-dose activity change, negative = inhibition, actives largely listed as inhibitors | 3% of 360,000 active | AID 485364; further: nearly all actives have a fitted effect of over 60% in size
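First, TGR (20 nM dispensed) and NADPH were mixed with compound. Second, a 15 min room-temperature incubation followed. Third, further NADPH and then DTNB were added to start the reaction. Finally, TNB absorbance was monitored kinetically.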
Giardia FBPA inh – inhibitors of Giardia lamblia fructose-1,6-bisphosphate aldolase. Potency, µM (highest dose often 59.6 µM), without a hit: at the top dose activity, negative = inhibition, hits mostly inhibitors. 0.71% of 290,000 active. purified Giardia FBPA. AID 2451; further: nearly all actives have a fitted effect of over 55% in size
Target sequence (A8B2U2 whole entry, looked up): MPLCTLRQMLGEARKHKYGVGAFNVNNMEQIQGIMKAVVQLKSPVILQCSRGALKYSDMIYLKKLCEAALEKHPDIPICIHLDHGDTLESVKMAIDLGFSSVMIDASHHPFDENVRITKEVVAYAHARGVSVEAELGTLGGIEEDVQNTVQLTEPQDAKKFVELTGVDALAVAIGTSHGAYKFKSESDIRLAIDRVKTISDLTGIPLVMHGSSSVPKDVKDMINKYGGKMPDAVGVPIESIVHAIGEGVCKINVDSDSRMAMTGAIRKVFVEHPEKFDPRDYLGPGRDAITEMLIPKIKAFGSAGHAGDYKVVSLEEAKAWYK
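40 nM FBPA preincubated 10 min at RT with compound (up to 57.5 uM final), then substrate plus GAPDH/TPI/NAD/arsenate coupling and diaphorase/resazurin added. Fluorescence read after 20 min at RT, 525/598 nm.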
AmpC detergent – blocks E. coli AmpC beta-lactamase in detergent assay. 0.041% of 370,000 active. AmpC hydrolysis of nitrocefin, absorbance 480 nm, 0.01% Triton. P00811. Potency, µM (top dose mostly 114 µM), without a hit: top-dose activity change, negative = inhibition, hits mostly inhibitors;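 further: 0% = no-compound wells and -100% = no-enzyme wells; nearly all actives have a fitted effect of over 25% in size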
Target sequence (P00811 whole entry, looked up): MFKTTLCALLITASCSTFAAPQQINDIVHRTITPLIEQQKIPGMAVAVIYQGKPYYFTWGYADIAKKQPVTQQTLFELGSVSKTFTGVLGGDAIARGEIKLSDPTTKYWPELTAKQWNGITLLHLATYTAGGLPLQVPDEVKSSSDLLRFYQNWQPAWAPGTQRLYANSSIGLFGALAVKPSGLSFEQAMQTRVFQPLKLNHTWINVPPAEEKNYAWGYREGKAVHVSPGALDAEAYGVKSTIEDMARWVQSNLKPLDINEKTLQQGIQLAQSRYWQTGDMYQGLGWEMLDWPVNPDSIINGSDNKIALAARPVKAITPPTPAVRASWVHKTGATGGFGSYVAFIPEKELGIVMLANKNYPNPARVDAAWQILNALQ
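20 mM phosphate pH 7.0 + 0.01% (detergent screen) or 0.0001% Triton X-100; 5.3 nM AmpC reagent; cpd preinc 15 min RT; nitrocefin (800 uM stock) to start; A480 q20 s × 4 min; Activity was normalised to no-enzyme and no-compound control wells.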
AmpC no deterg – blocks E. coli AmpC beta-lactamase in detergent-free assay; P00811; AmpC nitrocefin hydrolysis, absorbance 480 nm, 0.0001% Triton; Potency, µM (top dose mostly 57.1 µM), for inactives: top-dose activity change, negative = inhibition, hits mostly inhibitors; 0.52% of 330,000 active;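 further: plate controls were no compound for no effect and no enzyme for full effect; nearly all actives have a fitted effect of over 20% in size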
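AmpC (5.3 nM in the dispensed reagent) in 20 mM phosphate pH 7.0 with 0.01% (detergent screen) or 0.0001% Triton X-100 was preincubated with compounds for 15 min at room temperature. Nitrocefin was then added from an 800 uM solution, and hydrolysis was followed at 480 nm.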
The depositor's hits bear a star; [ ] = dose if it differs, or a comment. The list is not random: actives were taken first. Their share in the collection is about 3.4%. Unless noted, the call rests on the fitted dose curve; in most records, active means well fitted curve in the direction sought with a large enough effect; inconclusive means small, poorly fitted or top-dose-only effect, or another doubt; inactive means no such curve, though single readings can be large; an effect the other way counts as inactive or inconclusive. Unless noted, on the % scale 0 is the no-effect control and ±100 the full control effect; potency means the concentration at half of the fitted maximal effect.

How did Cc1ccc(-c2csc(NC(=O)C3CSC4(C)CCC(=O)N34)n2)cc1 (centres undefined) do in these assays?
RE007 growth inh: -4%; Sm TGR block: 56µM*; AmpC detergent: -4%; AmpC no deterg: -14%

Results for O=C(CC(C(=O)O)c1cccc(Cl)c1)c1ccccc1 (centres undefined) ?
RE007 growth inh: -1%; Sm TGR block: 5%; Giardia FBPA inh: -5%; AmpC detergent: -7%; AmpC no deterg: -38%

What do the screens show for `O=C(CCS(=O)(=O)c1ccccc1)Nc1nc2cc3c(cc2s1)OCCO3`?
RE007 growth inh: 8%; Sm TGR block: 10µM*; Giardia FBPA inh: 5%; AmpC detergent: 3%; AmpC no deterg: -3%

Results for N#Cc1nc(COc2ccccc2Cl)oc1NCc1cccnc1 ?
RE007 growth inh: 2%; Sm TGR block: 7.1µM*; Giardia FBPA inh: 8%; AmpC detergent: 1%; AmpC no deterg: 84%

What do the screens show for `Cc1ccc(C)n1C(CC(=O)O)c1ccc(C#N)cc1` (centres undefined)?
RE007 growth inh: 7%; Sm TGR block: 40µM*; Giardia FBPA inh: -2%; AmpC detergent: 2%; AmpC no deterg: -13%

How did COC(=O)CCCC1=CC2=C(c3ccccc3)C(=O)C(C)(OC(=O)C3CCCC3)C(=O)C2=CN1CC(C)C (centres undefined) do in these assays?
RE007 growth inh: inconclusive; Sm TGR block: -3%; Giardia FBPA inh: inconclusive; AmpC detergent: 2%; AmpC no deterg: 148%

Results for Cc1ccc(SCC(=O)OCC(=O)NCCCc2ccccc2)cc1 ?
RE007 growth inh: -15%; Sm TGR block: -4%; AmpC detergent: -13%; AmpC no deterg: 1%

How did CCOC(=O)c1ccc(N2C(=O)CC(N3CCC(C(N)=O)(N4CCCCC4)CC3)C2=O)cc1 (centres undefined) do in these assays?
RE007 growth inh: -19%; Sm TGR block: 28µM*; Giardia FBPA inh: 0%; AmpC detergent: -10%; AmpC no deterg: -22%

Results for CCC(=O)N1CCc2cc(Br)cc(S(=O)(=O)CCC(=O)NCc3ccco3)c21 ?
RE007 growth inh: -15%; Sm TGR block: inconclusive; Giardia FBPA inh: 0%; AmpC detergent: -2%; AmpC no deterg: -12%

Results for Oc1ccc(NCc2ccccc2OCc2ccccc2Cl)cc1 ?
Sm TGR block: 35µM*; AmpC detergent: 3%

How did CC(C)c1ccc2[nH]c(O)c(N=NC(=O)c3cccc(S(=O)(=O)N4CCCCC4)c3)c2c1 do in these assays?
RE007 growth inh: 3%; Sm TGR block: -6%; Giardia FBPA inh: -5%; AmpC detergent: -3%; AmpC no deterg: 6.3µM*

How did O=C(N/N=C/C=C/c1ccco1)c1ccncc1 do in these assays?
RE007 growth inh: -10%; Sm TGR block: 28µM*; Giardia FBPA inh: inconclusive; AmpC detergent: -6%; AmpC no deterg: -8%

Results for O=C(COc1ccc(F)cc1)N/N=C/c1cccc2cccnc12 ?
RE007 growth inh: -29%

How did CC(C)CCSc1nnc2n(-c3ccccc3)c(=O)c3c4c(sc3n12)CC(C)CC4 (centres undefined) do in these assays?
Sm TGR block: 6%; AmpC detergent: 10%

Results for O=C(CC(Sc1ccc(Br)cc1)C(=O)O)c1ccc(F)cc1 (centres undefined) ?
RE007 growth inh: -9%; Sm TGR block: 0.63µM*; Giardia FBPA inh: -3%; AmpC detergent: -9%; AmpC no deterg: -28%

Results for COc1ccc(C(=O)N2CCC3(CC2)OCCO3)cc1 ?
RE007 growth inh: 18%; Sm TGR block: -21%; Giardia FBPA inh: -1%; AmpC detergent: -1%; AmpC no deterg: -9%

Results for O=C(O)CSc1cccc[n+]1[O-] ?
RE007 growth inh: 16%; Sm TGR block: 6%; Giardia FBPA inh: 0%; AmpC detergent: 2%

Results for CC(=O)c1cccc(NC(=O)C(C)OC(=O)c2cccc(S(=O)(=O)N3CCN(C)CC3)c2)c1 (centres undefined) ?
RE007 growth inh: 9%; Sm TGR block: 50µM*; AmpC detergent: inconclusive; AmpC no deterg: -1%

What do the screens show for `O=C(CCCN1C(=O)/C(=C\c2ccco2)SC1=S)Nc1ccc(O)cc1C(=O)O`?
RE007 growth inh: -5%; Sm TGR block: 10µM*; AmpC detergent: inconclusive; AmpC no deterg: -54%

How did O=C(NC(=S)NNC(=O)c1ccco1)c1ccc(Br)cc1 do in these assays?
RE007 growth inh: inconclusive; Sm TGR block: 40µM*; Giardia FBPA inh: 27%; AmpC detergent: -12%; AmpC no deterg: -23%

What do the screens show for `Cc1ccc(C(=O)Oc2ccc(C(=O)COC(=O)C3CC(=O)N(Cc4ccco4)C3)cc2)cc1` (centres undefined)?
RE007 growth inh: 14%; Sm TGR block: inconclusive; Giardia FBPA inh: 4%; AmpC detergent: inconclusive; AmpC no deterg: 54%

Results for N#Cc1ccc(NC(=O)C2=COCCO2)cc1 ?
RE007 growth inh: 5%; Sm TGR block: 89µM*; AmpC detergent: 5%; AmpC no deterg: -6%

What do the screens show for `Cc1cc(O)cc(=O)n1Cc1ccco1`?
RE007 growth inh: -1%; Sm TGR block: 0%; Giardia FBPA inh: -3%; AmpC detergent: -9%; AmpC no deterg: -24%

Results for COc1ccccc1NC(=O)CSc1nnc(Cn2cnc3ccccc32)o1 ?
RE007 growth inh: 6%; Sm TGR block: -16%[57.1 µM]; Giardia FBPA inh: 2%; AmpC detergent: 1%; AmpC no deterg: 3%

What do the screens show for `CCOC(=O)c1sc2nc(CSc3ccccc3)nc(N3CCC(C(N)=O)CC3)c2c1C`?
RE007 growth inh: 0%; Sm TGR block: -1%; Giardia FBPA inh: -15%; AmpC detergent: 1%; AmpC no deterg: 121%

What do the screens show for `O=C1CC(c2ccc(O)cc2)Oc2cc(O)cc(O)c21` (centres undefined)?
RE007 growth inh: -14%[18.4 µM]; Sm TGR block: -14%; Giardia FBPA inh: 8%; AmpC detergent: -20%; AmpC no deterg: -30%

What do the screens show for `O=C1/C(=C/c2cccnc2)SC(=S)N1Nc1ccccc1`?
RE007 growth inh: 12%; Sm TGR block: 2µM*; Giardia FBPA inh: -16%; AmpC detergent: 10%; AmpC no deterg: -10%

Results for COc1ccc(-c2oc(NC(=O)c3ccc(C)cc3)c(C#N)c2-c2ccc(OC)cc2)cc1 ?
RE007 growth inh: -10%; Sm TGR block: -3%; Giardia FBPA inh: 1%; AmpC detergent: inconclusive; AmpC no deterg: -33%

Results for CCOC(=O)/C=C/C(=O)OCC(=O)Nc1cccc(Br)c1 ?
RE007 growth inh: -30%; Sm TGR block: 18µM*; Giardia FBPA inh: -1%; AmpC detergent: 0%; AmpC no deterg: -21%
